Each structure is given as a SMILES string. Out of some 16,000 compounds screened, about 2,600 (16%) were called active. About 20% were inconclusive and are not listed. A selection follows. A number with no mark means an inactive call. Calls follow the shape of the dose curve; as a rule, active = well fitted curve in the direction sought with a large enough effect; inconclusive = small, poorly fitted or top-dose-only effect, or effect the other way; inactive = no such curve, though single readings can be large or run the other way.
% is scaled to controls: 0 for no effect and ±100 for the full control effect.

In the assay the target is Cytochrome P450 2D6 (Homo sapiens) (UniProt P10635). Put plainly: Cytochrome panel assay with activity outcomes. The settings on record: recombinant CYP, pro-luciferin dealkylation, luminescence, p450-cyp2d6; series mostly up to 57.1 µM; activity, negative = inhibition: at the top concentration.
Chain of Cytochrome P450 2D6 (Homo sapiens) (P10635 whole entry, looked up): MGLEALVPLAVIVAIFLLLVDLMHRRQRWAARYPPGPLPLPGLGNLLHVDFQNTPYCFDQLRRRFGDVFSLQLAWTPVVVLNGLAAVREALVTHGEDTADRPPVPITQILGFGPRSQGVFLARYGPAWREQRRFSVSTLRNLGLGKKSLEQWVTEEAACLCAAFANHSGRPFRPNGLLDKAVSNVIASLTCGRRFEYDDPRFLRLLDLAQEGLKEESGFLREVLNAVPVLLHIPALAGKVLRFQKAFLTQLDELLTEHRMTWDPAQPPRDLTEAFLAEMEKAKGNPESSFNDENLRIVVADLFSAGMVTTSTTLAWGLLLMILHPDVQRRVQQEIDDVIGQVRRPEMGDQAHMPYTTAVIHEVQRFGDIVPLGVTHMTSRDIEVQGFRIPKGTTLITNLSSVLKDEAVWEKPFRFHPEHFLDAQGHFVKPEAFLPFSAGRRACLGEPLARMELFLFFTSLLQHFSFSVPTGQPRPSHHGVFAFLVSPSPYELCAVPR
For `O=c1c(-c2ccc(Cl)cc2)nc2cncnc2n1Cc1ccccc1Cl`, the “activity, negative = inhibition” value is -1.46%. Still for that read-out and setting: in the case of `CN(C)CCNC(=O)Cn1nc(-c2ccc(Cl)cc2)ccc1=O` it was -16.6%; in that of `CCOC(=O)c1cnc(-n2nc(C)cc2C)nc1NCCO`, -6.66%; in that of `O=C(COc1ccc(Br)cc1)Nc1ccc([N+](=O)[O-])cn1`, -1.99%. The same measure, in the same setting: in the case of `CCOC(=O)C1=C(COc2ccc(F)cc2Cl)NC(=O)NC1c1cc(C)ccc1C` (configuration not stated) it was -19.5%; in that of `Cn1cccc1C(=O)N1CCC2(CC1)CCN(c1ccccc1)CC2`, 9.63%. A word on the AC50: it is the midpoint of the concentration-response curve, whichever way the signal moves. Take `Oc1ccc(Cc2nccc3cc(O)c(O)cc23)cc1O`: the AC50 was 1.26 µM (active).

Regarding `CCCc1nc(SCC(=O)NNC(=O)C2CCCCC2)c2ccccc2n1`, the “activity, negative = inhibition” value was 7.9%. Regarding `Cc1ccc(C(=O)NC(=S)Nc2cc(C(F)(F)F)ccc2Cl)cc1`, the “activity, negative = inhibition” value is -4.63%.

Take `CC(C)OCCCn1c(=S)[nH]c2ncccc2c1=O`: the “activity, negative = inhibition” value was -7.67%.

With `c1ccc(-c2cccc(N3CC4(CCNCC4)C3)c2)cc1`, the AC50 is 20 µM (active). With `COc1ccccc1-c1nnc(SCc2nc3ccccc3s2)n1C`, the “activity, negative = inhibition” value was -12.9%.

Take `CCCCC#Cc1nc(N)c2ncn([C@@H]3O[C@@H](C(=O)NCC)[C@H](O)[C@@H]3O)c2n1`: the “activity, negative = inhibition” value is 11%. In the case of `COc1cccc(CN2CCN(Cc3cc(OC)c(OC)cc3[N+](=O)[O-])CC2)c1`, the AC50 is 0.224 µM (active).

`COc1cc(CNCCc2ccccc2)ccc1OCC(=O)NC(C)(C)C`: the AC50 is 3.16 µM (active). Still for that read-out and setting: in the case of `O=C(c1cnc(N2CCN(c3ncccn3)CC2)c2ccccc12)N1CCN(c2ccccn2)CC1` it was 11.2 µM (active). Regarding `COCCn1c(=O)c(-c2cccc(C#N)c2)nc2cnc(OCc3ccccc3)nc21`, the “activity, negative = inhibition” value is -16.4%. Same read-out and setting: in the case of `O=[N+]([O-])c1cccnc1N1CCCCC1` it was 6.64%. `Cc1ccc(SCCNC(=O)c2ccc(C)c(S(=O)(=O)Nc3ccccc3C)c2)cc1`: the AC50 is 7.94 µM (active). Regarding `COc1ccc(CCNC(=O)CCN2C(=O)C(C)Oc3ccc(C)cc32)cc1OC` (configuration not stated), the “activity, negative = inhibition” value is -5.38%.

In the case of `CN1CCC(=NNC(=O)CSCc2ccccc2)CC1`, the “activity, negative = inhibition” value is -21.6%. Same read-out and setting: in the case of `Brc1ccc([C@H]2CN3CCSC3=N2)cc1` it was -14.8%. Consider `O=C(CSCc1c(F)cccc1Cl)NCC1CCCO1` (configuration not stated), for which the “activity, negative = inhibition” value is -8.79%.

As for `CC1(C)Cc2ccccc2C(N/N=C/c2cccc(F)c2)=N1`, the half-maximal activity concentration (AC50) was 11.2 µM (active). Turning to `C=CCSc1nnc(NC(=O)COc2ccc3ccccc3c2)s1`, the “activity, negative = inhibition” value is -15.8%. Same read-out and setting: in the case of `COc1ccc(Oc2nc3ccccc3nc2C(F)(F)F)cc1` it was -2.66%. Regarding `O=c1c(-c2ccccc2)c(O)c2cccc3c2n1CCC3`, the “activity, negative = inhibition” value is 1.79%. The same measure, in the same setting: in the case of `CCNc1ncc2nc(C)c(=O)n(CCc3ccccc3)c2n1` it was -11.9%. Regarding `COC(=O)C(CCSC)NC(=O)c1cccc([N+](=O)[O-])c1` (configuration not stated), the “activity, negative = inhibition” value was 11.3%. `COC(=O)[C@@H](NC(=O)Nc1ccc(C(C)=O)cc1)C(C)C`: the “activity, negative = inhibition” value is 15.7%. For the compound `O=C(O)CCc1ccc(-c2ccc(Cl)cc2)n1CCC(=O)O`, the “activity, negative = inhibition” value is 14.3%.

For the compound `CCOC(=O)COc1ccc(/C=C/[N+](=O)[O-])c(OCC(=O)OCC)c1`, the “activity, negative = inhibition” value is -6.43%. With `CN(C)C(=O)c1ccc(-c2cc(N(C)Cc3ccco3)ncn2)cc1`, the “activity, negative = inhibition” value was -13.6%. Still for that read-out and setting: in the case of `Cc1ccc(C(c2nnnn2CC2CCCO2)N2CCN(C(=O)c3ccco3)CC2)cc1` (configuration not stated) it was -15.5%; in that of `CSc1nc(C)c2c(n1)N(c1ccc(C(C)C)cc1)CC2`, -7.45%. The same measure, in the same setting: in the case of `CCCC(=O)Nc1nc(-c2ccc3c(c2)CCN3S(C)(=O)=O)cs1` it was -1.01%.

As for `Cc1cnc(CNc2cc(-c3cccc(C#N)c3)ncn2)cn1`, the “activity, negative = inhibition” value is 4.2%.

For the compound `NCCSc1nc(-c2ccccc2)c(-c2ccccc2)o1`, the activity, negative = inhibition was 5.57% [at 11.4 µM]. Same read-out and setting: in the case of `Cn1c(=O)c(-c2ccc(Cl)cc2)nc2cnc(OCc3ccccc3)nc21` it was 7.5%. On the same count and under the same terms, in the case of `O=C1CCCC=C1[C@@H](O)CCOC(c1ccccc1)(c1ccccc1)c1ccccc1` it was -20.1% [at 11.4 µM]; in that of `O=C(NCc1ccccn1)C1CC(c2ccc(Cl)c(Cl)c2)=NO1` (configuration not stated), -12.1%. Regarding `CCOc1ccc(NC(=S)NC(=O)/C=C/c2ccc(OC)c(OC)c2)c([N+](=O)[O-])c1`, the “activity, negative = inhibition” value was 11.2%. The same measure, in the same setting: in the case of `O=C(O)[C@H]1CCCC[C@@H]1c1c2ccc(=O)c(O)c-2oc2c(O)c(O)ccc12` it was -0.179% [at 11.4 µM]; in that of `O=C(O)C1CCCCC1C(=O)Nc1cc(Cl)ccc1Cl` (configuration not stated), -1.59%; in that of `O=C(OC1CCN(c2ncc(C(F)(F)F)cc2Cl)CC1)c1ccccc1`, -21.2%. The same measure, in the same setting: in the case of `CCCCCCCCCCCCCCCC(=O)C(F)(F)F` it was -3.23%.

`CCNc1ncc2nc(CCc3ccccc3)c(=O)n(-c3ccc(OC)cc3)c2n1`: the AC50 was 0.251 µM (active). Regarding `Nc1nc2ncc(CNc3ccc(C(=O)N[C@@H](CCC(=O)O)C(=O)O)cc3)nc2c(=O)[nH]1`, the activity, negative = inhibition was 4.78% [at 25.6 µM]. Turning to `COc1ccccc1-c1cncnc1NCc1ccccc1`, the AC50 is 15.8 µM (active). On the same count and under the same terms, in the case of `CCn1c(SCC(=O)c2ccc(OC)cc2)nnc1C1CC1` it was 14.1 µM (active). Turning to `Cc1ccc(C(=O)NNC(=O)CSc2nnc3c(n2)[nH]c2ccc(F)cc23)cc1`, the “activity, negative = inhibition” value is -8.95%. With `Cc1oc(C(C)(C)C)cc1C(=O)Nc1cccc(/C=C/C(=O)O)c1`, the “activity, negative = inhibition” value was 11.9%.
